# Measurements from PubChem BioAssay AID1508600 (Functional Genomics Laboratory (NCATS/FGL), 2020).
# Hit rate of the full screen: of about 53,000 sequences, about 3,700 (7%) were called active. Only a selection was taken, and actives are over-represented in it overall. Unmarked numbers belong to inactive results.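 How the source made its calls: active means gene knockdowns whose robust z-score for IL-1 alpha signal is at least 2 or at most -2, so actives lie on both sides; inactive means the rest.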
# Test: Components of the Cytosolic LPS Sensing Pathway: Gene Identification via Genome-wide siRNA Screen;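 further: robust z of the log signal after scaling to non-targeting control siRNA wells of the plate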
# Details: RAW264.7 macrophages, IL-1a HTRF, actives lie on both sides, screened at 100 nM (by protocol), cells primed 5 h with Pam3CSK4 first
# Procedure, shortened: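 IL-1a HTRF of supernatants after 24 hour LipidA transfection of Pam3CSK4-primed (5 hours) RAW264.7 cells, 48h post-siRNA transfection (100 nM). Scores: percent of plate negative-control median, then log-based robust z-score.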
row,Sequence,z-score
1,GGAACACAUUGGGUAUGCCTT against Sac3d1,-0.575
2,GGUACCAUCACGUUGUGUATT against M6pr,-0.76
3,GGCUAUGUUCACCUGUGGATT against Kbtbd12,-2.66 (active)
4,GCCCACCUAAACCAACAGUTT against Dap,0.989
5,GCUGUUUUACCUUAAUCCCTT against Tnfsf18,0.601
6,GCCUCACUUUGACUGUCGCTT against Tpgs2,-0.289
7,CCCAGGGAGAAUUGACUUGTT against Sertad1,0.0114
8,GGCAUCUCCCACAUUAGAGTT against Sell,0.949
9,CCUACAGAAUAGAAAAUUCTT against Elmod2,-0.161
10,GGUAAAGCAAGAGAGUAUUTT against Hccs,-0.629
11,GGCUCUUACUUCAUCACUATT against Casp4,-1.9
12,GCGACCGUAUUGUCACUUGTT against Arpc1a,-0.465
13,GGAGGACCUUCAGAAACUCTT against Gdap2,1.14
14,GCCCAAAAGUAUAAACCAGTT against Peg12,0.318
15,GGAAAGGAGUCUGCCAGCUTT against Tef,-1.29
16,GUGGGAUUCCAGUAGAAAUTT against Olfr1116,0.559
17,GGUCACUGCUAAAGCCUGATT against Stoml3,0.864
18,GGAGCUGUCUAAUCAUAAUTT against Clasp2,-0.109
19,GGUCCAAUGGAUUUUGUUUTT against Pxdc1,2.06 (active)
20,GGCACAUACGCUAUGAAGCTT against Prl2c5,-0.0959
21,GCUGAAGGGACUCUAACCATT against Ihh,0.715
22,GGACUAGCAAGGCAAGUGATT against Dnase2b,1.32

row,Sequence,z-score
1,GGUCACUGAAUUGUCAAUCTT against Polr3h,0.773
2,CCAGUGGAGUAAACUGUAATT against Ltbp1,2.24 (active)
3,CGUUGUCAUUCACAAGUGATT against Tmprss11e,3.02 (active)
4,GCAGCGGAGGGUCAAAGAATT against Pym1,0.783
5,GGAAAAAAUGGAAAACUGGTT against Polr1b,-0.965
6,GAUUCCAAGACAUUAAACATT against Fxn,0.485
7,GGUUUGAAAUGAAACUUCATT against Nedd4l,-0.0699
8,GGAAACUUCCCUUCCUAACTT against Snrpc,-0.397
9,GCAUGAGAGGUUUCAGUAUTT against Rnf150,0.454
10,GCCCAGUCAAGACUAUUCGTT against Csnk2b,1.58
11,GCCGAUUGUCCUAUCUCCATT against Spg7,1.63
12,GGUUUUCCAUCUCCUCCAGTT against Klrc1,0.789
13,GCCGUAUCACCCUAAACUATT against Pxylp1,2.05 (active)
14,GGCUGCCUUCAUCUUUUCUTT against Fth1,0.873
15,GGAUUUAGGCCUUAUCAUCTT against Atf3,-2.12 (active)
16,GGACUGGUUCUUCAGAUCCTT against Depp1,3.31 (active)
17,GGAAAUGAAGAAAAGUGACTT against Stk32a,-0.0588
18,GGUCGGGAUUUAAUUUGUATT against Bbs9,0.978
19,CCCUGGACUAAGGAUCACCTT against Cops5,-1.2
20,GCUGAUGUCUCAACCUAGATT against Zkscan2,-1.72
21,GGACCAUACAUAUUCAAAATT against Aph1b,0.0294
22,GGUAACCUAGUGUAAGUUUTT against Atg2b,-0.0782

row,Sequence,z-score
1,GCUCUUGUAAAUUUGUGAATT against Usp10,-0.331
2,GAGCAUAGAAACCAUGCACTT against Acot2,-0.621
3,GGCUUUUAUUUUCUGGGAUTT against Barhl1,2.4 (active)
4,GGAGCUUAUCAACUACUAUTT against Cltc,-0.181
5,GGAGCCAGUCCAAAUUGCATT against Il13ra1,0.561
6,CCUUACCAGGAAACAUAUUTT against Dennd10,-1.33
7,GGAUGAGUACACUGAAAGCTT against Nvl,0.544
8,GCAACACGUACGAGCUCAATT against Pou2af1,-0.926
9,GCUUUAUCCACAGGUGCCATT against Olfr1350,-1.9
10,GGAGAAAGUUUUGGAAAAATT against Slc24a5,-0.622
11,GCGACUCACUAUUUGGGCATT against Ell3,0.471
12,GCAGAAUAGCUGAUGACAGTT against Galnt15,-0.155
13,CGAGAAUACCAAACUCGUGTT against Usp17ld,-0.255
14,GCUUUGGUUGCUAACCCAATT against Slc45a2,0.407
15,AUGGAAUCCAGUAUAGAGCTT against Cep44,0.713
16,CCGUGUUCCGAGGAUAUGUTT against Cyp2e1,-0.212
17,GGAGCUUGACAUUCUGGAATT against Tmco4,0.766
18,GGCUCAUUCCUCUUCUUCCTT against Serhl,-3.08 (active)
19,GCCCUGCACCAGAAAAACATT against Stk40,-0.662
20,GGACUGUACUAUGGCUCUCTT against Nt5m,0.135
21,GGCAAUGAUGAGACCUAGUTT against Mybbp1a,0.0956
22,GGAUUGAAGCAGGCAGCUUTT against Purb,-0.787

row,Sequence,z-score
1,CGACUACCACACGUGGAAUTT against Hvcn1,1.36
2,GUGACCUCAUCCAGAAAAUTT against Vmn1r190-ps,-0.613
3,GGAAAAUACAGCGCGAAUUTT against Nexn,1.4
4,GGUACGUGAGAGAAUUCUGTT against Trem2,3.14 (active)
5,GGUGGAAGAAGAAAUUGUCTT against Tpd52l2,-2 (active)
6,CGAGUGUUCCUCCAAGUGCTT against Fhl5,0.384
7,CGAUUCCUUUGUAACGAAATT against Aldh5a1,1.04
8,GGCAAAACAACUUUAUUCCTT against Ucp2,1.14
9,GCUGGGUGAUAAACAAUGUTT against Rhbg,3.42 (active)
10,GGACAUUCUCAAAUCUUGATT against Praf2,0.244
11,GCUCUCAUUAGCAUUAUCGTT against Gria1,0.21
12,GGUCAAAUCACUGAGUUUUTT against 9530080O11Rik,1.74
13,CGCGGUGGAGCUUCGAGAATT against Nrtn,0.374
14,GGAAAUCAUCUAUUCGGACTT against Klrc1,2.62 (active)
15,CCUGUUUCGUAGAUUGUUUTT against Eftud2,-0.35
16,CGACAACAAUCUGGCCUAUTT against Ap2s1,2.09 (active)
17,CGGAGAGGAUUUCAUCGAATT against Azgp1,0.0877
18,GGGCAAAAAAGGUCUAUUCTT against Rfpl4,0.44
19,GCCGUGUGGUAAUAGUGUCTT against Dhrs13,0.442
20,GGGCUAAUUGUGAACAUUUTT against Slc7a1,3.35 (active)
21,GCUAGGUAUCUAAGGAUAUTT against Fig4,-0.579
22,GGAGUCUGCUCUCAUUCUUTT against Slc30a1,-0.214

row,Sequence,z-score
1,GGAGGAACAUAUGCUCAGATT against Lce1e,-2.99 (active)
2,GGUUAUCCGUGGUAACCAUTT against Taok3,0.78
3,CGUGUGAAGAAAAUUGAUGTT against Mmp27,0.568
4,GCUGAAGUGCAAGAACAAATT against Dmd,1.91
5,GAUAAAAUCGGACUGAUAATT against Olfr1079,0.837
6,GGAGGAUAAGGAUACAGUATT against Cspg5,2.27 (active)
7,GGGAUCCAUCCUUAUUGUUTT against Ybx2,-0.101
8,GCACAGGUCUAAUUCGUCUTT against Grik1,-2.78 (active)
9,GGAAAAAAUACCAGAAACATT against Klre1,-2.68 (active)
10,CCAAAUUGUCUCUUCUAACTT against Dnah1,0.0269
11,CCGUAUGAACGUGUGAUAATT against Rasef,0.142
12,CCAUAAACUAUGAGUUUUGTT against Elovl7,2.4 (active)
13,GGAAUCAAAGAUGGAGAGGTT against Galnt3,-0.409
14,GGCUGACAGUAACAAGUGGTT against Fignl1,3.72 (active)
15,CCUACGCCAAGCAGUAUGATT against Mcm3,0.286
16,GGGCCCGAUGAAGCAAAAATT against Hnrnpr,-1.49
17,GGAUCUACGUAGCAUUUCATT against Mis12,0.237
18,GGUGGUUGUUAUUGAAAAGTT against Mical3,1.34
19,GGUUUUCUAUGGAAGAGAUTT against Igdcc4,0.835
20,CCCACUUAUAUAUGUAGUUTT against Wdyhv1,0.282
